According to the supplement of paper PMC11732987, “Enantioselective OTUD7B fragment discovery through chemoproteomics screening and high-throughput optimisation” (Communications Chemistry, 2025):

Key:
Experiment in all cases: log2 ratio of Biotin-Ahx-Ub-VS probe labelling (fragment/DMSO); higher = less target engagement (more negative = stronger competition), active = hit call of the paper (q ≤ 0.05, log2 ratio ≤ -1)
Conditions in all cases: compound concentration: 200 uM; treatment time: 3 h
USP34 = USP34 (UniProt Q70CQ2)
Method in brief: (§1)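 Values give the average log2 ratio of fragment to vehicle, assessed by unpaired t-test on global-median-normalised Spectronaut label-free quantities. Proteins needed ≥2 unique peptides. HEK293T lysate (495 µg per sample) was treated in triplicate with fragment at 200 µM or vehicle for 3 h and then with Biotin-Ahx-Ub-VS at 0.5 µM final for 1 h. Labelled DUBs were NeutrAvidin-enriched, digested and run by diaPASEF LC-MS/MS.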

USP36 = molecular target: T1, USP36 (UniProt Q9P275)
T1 sequence (whole entry): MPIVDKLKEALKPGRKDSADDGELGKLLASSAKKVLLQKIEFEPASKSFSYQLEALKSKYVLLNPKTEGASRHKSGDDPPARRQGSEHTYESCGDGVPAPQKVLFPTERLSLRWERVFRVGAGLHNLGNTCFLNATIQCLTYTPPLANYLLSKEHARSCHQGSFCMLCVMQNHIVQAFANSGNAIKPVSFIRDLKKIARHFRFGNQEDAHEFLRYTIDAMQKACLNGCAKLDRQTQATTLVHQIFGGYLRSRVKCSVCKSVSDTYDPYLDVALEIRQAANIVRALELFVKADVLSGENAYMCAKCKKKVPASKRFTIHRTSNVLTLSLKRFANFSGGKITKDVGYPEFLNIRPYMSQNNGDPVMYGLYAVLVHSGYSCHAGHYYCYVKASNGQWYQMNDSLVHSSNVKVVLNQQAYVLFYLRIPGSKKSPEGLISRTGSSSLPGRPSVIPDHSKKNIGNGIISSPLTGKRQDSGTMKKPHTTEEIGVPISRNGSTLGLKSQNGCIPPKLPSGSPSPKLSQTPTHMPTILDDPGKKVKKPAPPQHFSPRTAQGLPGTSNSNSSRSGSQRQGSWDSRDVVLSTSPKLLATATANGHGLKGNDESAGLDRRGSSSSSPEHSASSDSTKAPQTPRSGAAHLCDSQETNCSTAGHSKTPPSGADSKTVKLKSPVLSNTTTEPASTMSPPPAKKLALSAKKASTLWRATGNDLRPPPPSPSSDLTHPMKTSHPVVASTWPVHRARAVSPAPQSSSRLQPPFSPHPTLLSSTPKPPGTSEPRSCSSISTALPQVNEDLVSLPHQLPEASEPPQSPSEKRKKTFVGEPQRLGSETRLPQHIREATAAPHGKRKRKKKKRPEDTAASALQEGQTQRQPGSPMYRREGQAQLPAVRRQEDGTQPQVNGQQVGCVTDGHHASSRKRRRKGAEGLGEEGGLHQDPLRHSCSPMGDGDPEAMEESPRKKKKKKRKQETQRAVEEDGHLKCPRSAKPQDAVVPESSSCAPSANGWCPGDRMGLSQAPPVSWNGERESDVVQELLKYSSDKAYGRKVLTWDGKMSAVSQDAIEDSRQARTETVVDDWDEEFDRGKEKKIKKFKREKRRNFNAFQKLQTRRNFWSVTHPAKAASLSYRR
Method in brief: as §1

USP38 = molecular target: T2, USP38 (UniProt Q8NB14)
T2 sequence (whole entry): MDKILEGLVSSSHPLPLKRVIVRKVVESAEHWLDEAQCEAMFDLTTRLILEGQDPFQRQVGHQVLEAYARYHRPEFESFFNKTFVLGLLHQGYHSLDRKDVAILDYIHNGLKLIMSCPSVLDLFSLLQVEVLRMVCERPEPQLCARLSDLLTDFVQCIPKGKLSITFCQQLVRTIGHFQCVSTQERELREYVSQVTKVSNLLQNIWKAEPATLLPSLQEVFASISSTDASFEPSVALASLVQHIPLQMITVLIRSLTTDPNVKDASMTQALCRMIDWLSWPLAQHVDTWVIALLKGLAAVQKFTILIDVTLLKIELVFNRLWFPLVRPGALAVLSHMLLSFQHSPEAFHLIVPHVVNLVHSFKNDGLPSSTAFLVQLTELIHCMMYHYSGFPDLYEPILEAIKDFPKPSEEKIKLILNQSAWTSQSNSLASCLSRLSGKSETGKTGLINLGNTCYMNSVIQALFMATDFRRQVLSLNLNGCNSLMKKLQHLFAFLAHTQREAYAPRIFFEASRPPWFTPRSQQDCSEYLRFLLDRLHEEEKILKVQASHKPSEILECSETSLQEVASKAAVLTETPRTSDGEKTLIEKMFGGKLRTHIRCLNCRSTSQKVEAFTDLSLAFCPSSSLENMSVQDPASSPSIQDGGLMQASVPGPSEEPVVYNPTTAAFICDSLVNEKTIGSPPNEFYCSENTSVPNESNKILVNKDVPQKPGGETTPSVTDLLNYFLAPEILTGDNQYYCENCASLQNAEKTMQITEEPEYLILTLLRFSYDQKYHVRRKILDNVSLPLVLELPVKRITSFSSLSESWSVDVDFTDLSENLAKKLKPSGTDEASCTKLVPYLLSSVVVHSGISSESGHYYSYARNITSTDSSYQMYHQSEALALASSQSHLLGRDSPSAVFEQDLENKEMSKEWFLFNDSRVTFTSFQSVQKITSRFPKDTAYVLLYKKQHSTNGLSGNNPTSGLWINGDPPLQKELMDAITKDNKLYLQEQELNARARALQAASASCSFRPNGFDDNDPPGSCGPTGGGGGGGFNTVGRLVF
Method in brief: as §1

USP39 = molecular target: T3, USP39 (UniProt Q53GS9)
T3 sequence (whole entry): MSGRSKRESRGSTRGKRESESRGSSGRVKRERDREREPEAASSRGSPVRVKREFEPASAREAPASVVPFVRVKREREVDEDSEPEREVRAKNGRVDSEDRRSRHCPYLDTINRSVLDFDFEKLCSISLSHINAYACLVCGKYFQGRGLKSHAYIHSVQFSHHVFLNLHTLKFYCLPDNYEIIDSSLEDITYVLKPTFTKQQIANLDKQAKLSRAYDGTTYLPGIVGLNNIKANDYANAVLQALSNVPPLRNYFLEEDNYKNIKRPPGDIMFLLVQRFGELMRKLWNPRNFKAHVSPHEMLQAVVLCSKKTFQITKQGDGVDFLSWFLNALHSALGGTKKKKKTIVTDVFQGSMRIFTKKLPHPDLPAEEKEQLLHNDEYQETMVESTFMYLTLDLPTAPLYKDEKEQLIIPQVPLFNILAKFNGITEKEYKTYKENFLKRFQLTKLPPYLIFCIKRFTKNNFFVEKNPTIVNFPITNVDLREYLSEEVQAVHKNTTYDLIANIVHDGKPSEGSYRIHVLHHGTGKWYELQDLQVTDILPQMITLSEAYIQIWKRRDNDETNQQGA
Method in brief: as §1

USP4 = molecular target: T4, USP4 (UniProt Q13107)
T4 sequence (whole entry): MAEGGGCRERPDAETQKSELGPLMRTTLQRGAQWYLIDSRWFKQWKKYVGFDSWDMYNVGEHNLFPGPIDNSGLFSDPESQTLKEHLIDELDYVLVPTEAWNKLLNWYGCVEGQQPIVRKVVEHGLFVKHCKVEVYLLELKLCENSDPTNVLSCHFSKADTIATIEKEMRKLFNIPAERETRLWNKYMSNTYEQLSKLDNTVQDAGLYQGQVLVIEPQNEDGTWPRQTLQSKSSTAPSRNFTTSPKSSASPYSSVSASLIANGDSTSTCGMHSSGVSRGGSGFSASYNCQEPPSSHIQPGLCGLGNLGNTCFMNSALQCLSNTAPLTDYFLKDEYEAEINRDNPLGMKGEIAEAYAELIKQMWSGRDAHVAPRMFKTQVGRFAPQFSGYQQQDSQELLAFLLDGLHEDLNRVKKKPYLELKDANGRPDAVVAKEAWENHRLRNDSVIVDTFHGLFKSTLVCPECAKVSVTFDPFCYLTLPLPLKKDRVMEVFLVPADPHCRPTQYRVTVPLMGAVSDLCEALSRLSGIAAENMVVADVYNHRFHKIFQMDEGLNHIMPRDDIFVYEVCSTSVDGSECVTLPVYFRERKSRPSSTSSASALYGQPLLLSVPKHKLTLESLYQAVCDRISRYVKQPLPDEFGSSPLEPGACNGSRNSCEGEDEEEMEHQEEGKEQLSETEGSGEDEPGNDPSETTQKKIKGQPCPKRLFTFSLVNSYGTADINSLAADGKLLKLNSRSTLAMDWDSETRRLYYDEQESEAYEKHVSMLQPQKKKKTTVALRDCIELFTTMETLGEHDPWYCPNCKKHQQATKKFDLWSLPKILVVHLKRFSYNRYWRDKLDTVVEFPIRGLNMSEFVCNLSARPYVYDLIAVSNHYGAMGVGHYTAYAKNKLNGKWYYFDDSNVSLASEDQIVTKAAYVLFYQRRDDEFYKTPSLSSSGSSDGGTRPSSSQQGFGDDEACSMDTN
Method in brief: as §1

Measured: log2 ratio of Biotin-Ahx-Ub-VS probe labelling

Sequence of USP34 (Q70CQ2 whole entry, the tested form may be a part): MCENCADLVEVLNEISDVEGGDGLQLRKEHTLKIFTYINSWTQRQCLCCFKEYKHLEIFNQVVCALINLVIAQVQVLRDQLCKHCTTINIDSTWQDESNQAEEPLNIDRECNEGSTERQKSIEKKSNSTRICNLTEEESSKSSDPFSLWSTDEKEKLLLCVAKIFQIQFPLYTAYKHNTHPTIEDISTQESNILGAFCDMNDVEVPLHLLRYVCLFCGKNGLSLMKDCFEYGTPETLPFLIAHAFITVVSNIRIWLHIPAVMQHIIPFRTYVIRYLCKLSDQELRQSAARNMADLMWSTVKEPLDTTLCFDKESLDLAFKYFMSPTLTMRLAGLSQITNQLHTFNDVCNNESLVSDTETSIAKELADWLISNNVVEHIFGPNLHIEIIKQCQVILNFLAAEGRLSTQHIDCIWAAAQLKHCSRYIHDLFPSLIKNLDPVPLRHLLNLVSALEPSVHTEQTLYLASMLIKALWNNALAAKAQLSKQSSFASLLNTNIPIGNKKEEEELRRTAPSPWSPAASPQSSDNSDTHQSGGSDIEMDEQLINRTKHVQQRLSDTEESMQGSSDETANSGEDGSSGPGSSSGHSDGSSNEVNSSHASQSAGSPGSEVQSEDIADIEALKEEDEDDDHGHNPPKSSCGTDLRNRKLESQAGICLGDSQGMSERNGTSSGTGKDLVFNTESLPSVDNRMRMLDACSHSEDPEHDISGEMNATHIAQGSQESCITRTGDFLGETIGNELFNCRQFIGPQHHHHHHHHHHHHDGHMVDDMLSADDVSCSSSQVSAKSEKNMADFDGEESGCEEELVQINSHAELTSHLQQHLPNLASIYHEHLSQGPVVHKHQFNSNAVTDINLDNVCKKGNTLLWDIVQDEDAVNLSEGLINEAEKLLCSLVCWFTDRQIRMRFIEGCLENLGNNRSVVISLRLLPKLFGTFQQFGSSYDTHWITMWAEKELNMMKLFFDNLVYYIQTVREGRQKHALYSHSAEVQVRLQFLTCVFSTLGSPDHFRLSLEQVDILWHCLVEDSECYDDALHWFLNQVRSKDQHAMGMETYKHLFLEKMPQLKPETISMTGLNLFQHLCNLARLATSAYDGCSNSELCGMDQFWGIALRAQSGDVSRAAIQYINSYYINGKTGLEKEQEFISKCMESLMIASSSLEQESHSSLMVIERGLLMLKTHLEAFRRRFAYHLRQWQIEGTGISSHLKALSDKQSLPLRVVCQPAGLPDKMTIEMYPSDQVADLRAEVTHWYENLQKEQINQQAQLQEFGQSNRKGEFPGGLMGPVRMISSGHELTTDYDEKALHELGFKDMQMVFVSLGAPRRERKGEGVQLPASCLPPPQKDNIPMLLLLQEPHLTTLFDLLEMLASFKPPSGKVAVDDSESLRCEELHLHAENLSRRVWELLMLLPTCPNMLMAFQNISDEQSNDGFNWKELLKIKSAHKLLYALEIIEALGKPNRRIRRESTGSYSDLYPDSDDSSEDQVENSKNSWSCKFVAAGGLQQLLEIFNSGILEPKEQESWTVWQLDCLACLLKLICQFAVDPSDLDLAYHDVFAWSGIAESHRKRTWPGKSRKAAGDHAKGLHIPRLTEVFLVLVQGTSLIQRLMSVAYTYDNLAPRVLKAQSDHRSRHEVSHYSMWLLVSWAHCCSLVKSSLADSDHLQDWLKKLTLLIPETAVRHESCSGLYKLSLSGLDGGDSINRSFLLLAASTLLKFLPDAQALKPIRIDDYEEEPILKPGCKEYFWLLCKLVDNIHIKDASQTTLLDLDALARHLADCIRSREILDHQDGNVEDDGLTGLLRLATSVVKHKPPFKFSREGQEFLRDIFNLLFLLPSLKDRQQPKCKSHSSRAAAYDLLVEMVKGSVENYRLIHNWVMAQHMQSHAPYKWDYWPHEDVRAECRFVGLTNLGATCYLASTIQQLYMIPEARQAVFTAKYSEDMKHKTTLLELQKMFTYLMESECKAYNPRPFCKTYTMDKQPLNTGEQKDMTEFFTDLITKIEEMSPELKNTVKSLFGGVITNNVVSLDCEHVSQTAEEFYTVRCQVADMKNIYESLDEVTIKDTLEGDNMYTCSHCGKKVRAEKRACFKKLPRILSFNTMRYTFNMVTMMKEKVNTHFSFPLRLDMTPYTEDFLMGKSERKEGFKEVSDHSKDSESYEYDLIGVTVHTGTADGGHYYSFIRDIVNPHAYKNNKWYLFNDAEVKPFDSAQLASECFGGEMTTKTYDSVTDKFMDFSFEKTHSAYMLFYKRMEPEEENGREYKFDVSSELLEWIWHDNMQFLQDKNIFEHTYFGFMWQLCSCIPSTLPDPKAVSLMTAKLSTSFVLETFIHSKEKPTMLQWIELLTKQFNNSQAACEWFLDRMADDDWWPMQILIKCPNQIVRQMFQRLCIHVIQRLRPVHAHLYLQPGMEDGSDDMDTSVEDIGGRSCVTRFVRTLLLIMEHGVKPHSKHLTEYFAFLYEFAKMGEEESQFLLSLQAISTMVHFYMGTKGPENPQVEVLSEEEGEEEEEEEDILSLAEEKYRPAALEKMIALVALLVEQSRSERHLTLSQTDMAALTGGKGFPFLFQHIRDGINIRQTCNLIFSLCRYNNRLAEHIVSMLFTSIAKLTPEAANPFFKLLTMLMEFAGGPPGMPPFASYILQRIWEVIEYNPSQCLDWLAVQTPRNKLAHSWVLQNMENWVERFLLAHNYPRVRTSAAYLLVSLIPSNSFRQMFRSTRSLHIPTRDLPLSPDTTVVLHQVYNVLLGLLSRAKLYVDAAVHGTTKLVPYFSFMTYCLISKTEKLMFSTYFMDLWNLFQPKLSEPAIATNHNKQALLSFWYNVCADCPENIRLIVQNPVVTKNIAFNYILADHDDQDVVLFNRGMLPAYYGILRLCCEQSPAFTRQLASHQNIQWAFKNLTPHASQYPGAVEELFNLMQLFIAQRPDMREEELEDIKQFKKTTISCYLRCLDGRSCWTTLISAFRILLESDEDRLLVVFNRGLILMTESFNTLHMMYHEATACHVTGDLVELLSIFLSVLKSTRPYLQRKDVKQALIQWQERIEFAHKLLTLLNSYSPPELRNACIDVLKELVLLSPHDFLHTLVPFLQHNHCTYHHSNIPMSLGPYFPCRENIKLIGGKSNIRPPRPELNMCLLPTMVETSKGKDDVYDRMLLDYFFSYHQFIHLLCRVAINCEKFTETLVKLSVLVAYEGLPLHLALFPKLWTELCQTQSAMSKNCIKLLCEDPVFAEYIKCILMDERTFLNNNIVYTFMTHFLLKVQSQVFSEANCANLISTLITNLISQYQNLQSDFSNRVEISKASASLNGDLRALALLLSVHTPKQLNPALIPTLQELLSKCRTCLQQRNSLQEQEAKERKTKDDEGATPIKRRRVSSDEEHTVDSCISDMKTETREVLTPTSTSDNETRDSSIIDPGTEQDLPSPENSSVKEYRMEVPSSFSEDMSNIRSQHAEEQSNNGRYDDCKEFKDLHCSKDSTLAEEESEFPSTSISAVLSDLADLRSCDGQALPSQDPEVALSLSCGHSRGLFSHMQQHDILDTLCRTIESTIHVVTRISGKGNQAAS

Cc1ccc(CC(NC(=O)CCl)c2ccccn2)cc1.Cl (stereo not given)
inactive: USP34 -0.162 | USP36 0.13 | USP38 -0.114 | USP39 -0.181 | USP4 0.169
